Measurements taken from the supplement of paper PMC3334620.
In all, about 33,000 sequences were measured (“E-score (-0.5 to 0.5)”: median about -0.01, highest 2% from about 0.26 on). The entries come from a sample that favours the highest values as a whole.

target: Ste12 (UniProt P13574); test: PBM E-score (8-mer binding enrichment) (E-score (-0.5 to 0.5)); higher = stronger / more preferred TF binding; conditions: protein concentration: 200 nM; construct: GST-DNA-binding domain
Procedure: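 Universal 'all 10-mer' protein binding microarrays (Agilent AMADID 015681) probed with GST-tagged S. cerevisiae TFs (full-length or DBD) made by in vitro transcription/translation (PURExpress), about 100-200 nM. Bound TF was detected with fluorescent anti-GST. Each ungapped 8-mer (which stands for itself and its reverse complement) is scored by the PBM enrichment score (E-score), a modified Wilcoxon-Mann-Whitney statistic from -0.5 to +0.5, computed with the Universal PBM Analysis Suite. Scale: above 0.35 generally sequence-specific binding.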

Chain of UniProt P13574 (P13574 whole entry, the tested form may be a part): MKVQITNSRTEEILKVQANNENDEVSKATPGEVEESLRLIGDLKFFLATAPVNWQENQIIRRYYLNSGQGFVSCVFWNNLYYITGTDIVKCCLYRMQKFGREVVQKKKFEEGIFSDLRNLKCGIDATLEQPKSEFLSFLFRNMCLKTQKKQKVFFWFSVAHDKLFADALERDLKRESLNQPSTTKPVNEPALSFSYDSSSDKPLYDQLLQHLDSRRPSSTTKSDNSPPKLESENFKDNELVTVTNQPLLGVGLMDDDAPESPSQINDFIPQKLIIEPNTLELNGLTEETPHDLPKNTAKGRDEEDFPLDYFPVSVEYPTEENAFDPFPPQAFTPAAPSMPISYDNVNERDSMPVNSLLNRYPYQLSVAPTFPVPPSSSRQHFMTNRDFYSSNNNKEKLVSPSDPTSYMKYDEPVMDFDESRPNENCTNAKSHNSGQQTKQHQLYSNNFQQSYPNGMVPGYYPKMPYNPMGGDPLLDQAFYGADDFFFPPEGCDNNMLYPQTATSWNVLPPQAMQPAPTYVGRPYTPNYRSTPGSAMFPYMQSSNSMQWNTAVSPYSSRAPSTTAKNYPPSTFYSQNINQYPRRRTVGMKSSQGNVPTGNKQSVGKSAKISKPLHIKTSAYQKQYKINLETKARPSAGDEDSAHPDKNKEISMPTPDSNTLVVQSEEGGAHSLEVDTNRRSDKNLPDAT

Sequence | PBM E-score
CGTTTGAA | 0.265
AGTATATC | -0.0122
AGTCTAGC | -0.223
GAACCCGA | -0.0553
GGCCGACC | -0.123
GGGTAAAA | 0.295
CGGCTGAA | -0.0336
CATAATAA | 0.136
CCAGAGTA | 0.03
ACCAAAAA | 0.27
AAAAACCC | 0.0736
GTTTGTTA | 0.169
CCACTGGC | -0.0254
AGGAAACA | 0.19
AGTTTCAC | 0.338
TCATACCA | -0.0469
ACCGCGCG | 0.273
AAAGCGAA | 0.133
ATCGCGAT | 0.0912
AATAAACG | 0.0508
TGTATCAA | 0.392
CCTCGTTA | 0.049
CGATTTAA | 0.1
ATCCGATG | 0.277
AAAACGTC | 0.134
TATTTAAA | 0.379

Sequence | PBM E-score
ATTTCAGA | 0.00371
GAAACAAC | 0.334
GTGTTACA | 0.19
ACTAAAAG | 0.1
AGAGCCCC | -0.201
TAGCGAAA | 0.118
GTTTCGGA | 0.334
TAAAAGAA | 0.0708
ATACAAAA | 0.209
AATTTAAC | 0.208
GTCTAACA | -0.0889
GCCCTCCC | 0.115
GTCTTATA | 0.0618
ACGCTTGC | -0.116
ATGGTAGC | -0.0629
ATGTTGCG | 0.139
ATGCCGTA | -0.0947
CTCCCAGA | -0.165
GCCTGAAC | -0.209
AGGGCGTA | -0.176
GGATAAGA | 0.0906
TAACGAAA | 0.298
CTTGAGGC | -0.184
AAGCCCCG | 0.0304
GCGTAACA | -0.0008
CAAAAGTG | 0.00054

Sequence | PBM E-score
ATACCAGG | 0.0311
ATTAATCA | 0.145
GACTTAGA | -0.272
CGTCGCTC | -0.115
AGTGATGC | -0.099
AGACATAA | 0.101
CAGTTACA | 0.0929
GATGGGCA | -0.0542
ATTGGGAA | 0.0116
AGCGACTA | -0.043
ACAAGCGG | 0.106
CATCCAGA | -0.00655
GGCGGGGA | 0.407
CAATGCGA | -0.00861
GCGTTTAA | 0.103
ATCTTCAC | 0.145
CGTTTCTC | 0.0338
TTAAATAA | 0.249
ACAAACAA | 0.0589
AAACACCG | 0.318
TGATGAAA | 0.258
AACTCCGC | -0.0808
TGTGGAAA | 0.286
GACATTGA | 0.051
GTAATTTA | 0.223
CAGTGGGC | -0.199

Sequence | PBM E-score
ACTGTTTA | 0.165
ATCTACGG | -0.0913
CCAGCTAC | -0.091
ACTAAAAA | 0.203
ATACACAA | 0.283
TACACGTA | -0.00219
TCGTTTCA | 0.467
ACGCTAGA | -0.209
CTTGCATA | -0.045
AGCTGGGG | -0.136
AAATAAAG | 0.172
AAATAATT | 0.294
AGGTTGGA | 0.114
AGCCATGG | -0.192
ATTGAAAG | 0.0623
AAACGGAG | 0.0885
AAACCGTT | 0.00687
ATTACAAC | -0.0498
AGTTTTGA | 0.148
ACCAGTAC | -0.11
GCCTAAGC | -0.358
GAAAAACA | 0.21
CTCCCCGC | 0.386
AACTGTAT | 0.134
AGGGGCGC | 0.0204
AGTTAAAA | 0.286

Sequence | PBM E-score
AAGCCTTG | -0.00117
GGTCTTCA | -0.164
CACTATGC | -0.0894
ATAGATCG | 0.0199
AATATTAA | 0.327
GAAACCGA | 0.267
AACCCCCG | -0.133
CCGAAAAG | 0.235
ACAAAATG | 0.0682
AAAATTGA | 0.226
ACTATAAT | 0.274
ATTAATTC | 0.308
CAACGAAA | 0.13
GTTTACGA | 0.0472
CGGCTGGC | -0.117
AGGGTGGC | -0.0324
GATTTCGC | 0.2
AACTTATC | 0.0734
ACAAAAAT | 0.288
CAAAAACG | 0.177
ATTTGTAG | 0.127
AAACAAAG | 0.233
CATATATG | 0.18
GTCTCAAA | 0.218
GTCTGAAA | 0.314
AGAAAGTA | 0.138

Sequence | PBM E-score
CAAACTAA | 0.265
AACATTAA | 0.301
AATTAGTC | 0.218
CATGTTGC | -0.0677
GTATTTCA | 0.1
ACAAAGCA | 0.29
AAGTAAAG | -0.0589
GCATTCGC | -0.276
ATGAAACG | 0.484
ATATATAA | 0.273
CAATCCCC | 0.0988
ACTTTCAT | -0.0303
ATTAATAA | 0.289
TTCAAAAA | 0.298
GGATTGCA | 0.117
CCTTTTAC | 0.178
ATTTAGCG | -0.0176
AAGAGCTT | -0.0673
ATTGAGAC | 0.122
AACCAATC | 0.259
ACTAAGAG | -0.0255
AAGTAACG | 0.141
ATGTTTTC | 0.172
AGTGTTTC | 0.332
GTTTCAAA | 0.47
CGGAGAAG | -0.00086

Sequence | PBM E-score
ATGACTAG | -0.183
AAGAAACT | 0.172
CAGCGATC | -0.00075
AAAATTGT | 0.225
AGTAAAAT | 0.122
TAGATGAA | 0.279
ACCGTTTA | 0.059
GCGAAGAC | -0.141
CCCCTCCG | 0.171
GAATGATA | 0.309
ATATTGCA | 0.104
GATTTTAA | 0.201
CCCTAACG | -0.00496
CATCAAAA | 0.221
AAAACCGA | 0.115
TACAGACA | 0.0984
CATTCATA | 0.296
ATGGACCG | -0.00313
AACGTGGT | -0.0847
AACTACTT | -0.00699
ACCAAAAT | 0.254
GGGACACA | 0.17
CACATTAA | 0.0442
GCTTGGGA | -0.164
ATGTTTTA | 0.374
ATACACAG | -0.054

Sequence | PBM E-score
GGCAAGCC | -0.0158
ACATGAAG | 0.091
CTGACTAA | -0.00263
TTAACTAA | 0.221
AGTGCGGA | 0.0511
CGTTAGGA | 0.0933
AAAGCGGC | 0.054
ATAATATG | 0.248
AAATGCAC | -0.00999
CATGATAC | 0.242
CGGTGAAA | 0.245
CGTTAAAA | -0.00084
GGTTTGAC | -0.0297
CGTTTCCA | 0.301
CGATGAAG | 0.0893
ATACGATC | 0.157
GCGTAAAA | 0.163
TGATACAA | 0.339
AATAATAC | 0.198
GTATGGAC | -0.0968
CTGTTACC | -0.03
AACAAGTA | 0.00602
AGTGTAGG | 0.00693
CTTGTTCA | -0.105
CAAACACC | 0.121
CAAAAATA | 0.346

Sequence | PBM E-score
GAATGATC | 0.00293
TAGGCGGA | -0.0248
CCGTTTTC | 0.133
CAAACCTC | -0.105
CAAACGGA | 0.0164
CTTTATAA | 0.153
ACAAATTA | 0.263
GAAATTGA | 0.12
CCAATAAA | 0.148
CAAGTTTC | 0.254
AACAAATT | 0.268
ATCCGATC | 0.162
AATTTACC | 0.137
AGGTCAGA | -0.113
AATATGAA | 0.269
TAAACATA | 0.218
AGATACAA | 0.135
TAAATTTA | 0.334
TAATGAGA | 0.168
GTATCAAC | 0.122
